We go through twelve compounds from PubChem BioAssay (NCATS).

What all share (assay): qHTS profiling for inhibitors of Plasmodium falciparum proliferation (AID 504749); also: nearly all actives have a fitted effect of over 60% in size
Holding throughout (details): P. falciparum in erythrocytes, SYBR Green DNA, 72 h; series mostly up to 28.7 µM
(Quantitative high-throughput screening tests each substance at several concentrations.)

The test system of test [1] is AA1029. The method in brief: (§1)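 P. falciparum-infected erythrocytes (0.3% parasitemia, 2.5% hematocrit final) were exposed to compounds for 72 h at 37 C in 5% CO2, then lysed with SYBR Green buffer overnight at room temperature; parasite DNA fluorescence was normalized to artemisinin and DMSO controls.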
Test [2] has as its system ATS95. Put shortly:
as §1

The subject of test [3] is C2A. The method in brief:
as §1

The subject of test [4] is CP211. Put shortly: as §1
Test [5] concerns CP215. Put shortly: as §1
The test system of test [6] is CP217. The method in brief: as §1
Test [7] has as its system CP250. Put shortly: as §1
In test [8] the test system is CP252. Put shortly: as §1
Test [9] deals with CP256. Put shortly: as §1
In test [10] the test system is CP260. Put shortly:
as §1

The subject of test [11] is CP262. The method in brief:
as §1

Test [12] has as its system CP265. Put shortly: as §1
The subject of test [13] is CP291. The method in brief:
as §1

Test [14] relates to CP315. The method in brief: as §1
In test [15] the test system is Dd2. The method in brief:
as §1

Test [16] relates to FAB9. Put shortly: as §1
In test [17] the test system is ICS. Put shortly:
as §1

For test [18], the system named is N140. The method in brief:
as §1

Test [19] has as its system SC27B. The method in brief: as §1
Test [20] has as its system TAB165. Put shortly: as §1

SMILES strings stand for the structures. Records with an inconclusive call do not appear. Activity calls are given as the source filed them. Calls follow the shape of the dose curve; as a rule, active = well fitted inhibition curve with a large enough effect; inconclusive = small, poorly fitted or top-dose-only effect; inactive = flat fitted curve, though single readings scatter.
Potency is read from the fitted curve at half-maximal effect.

On to `CC(c1ncncc1F)[C@](O)(Cn1cncn1)c1ccc(F)cc1F` (stereo not given in full), for which the Potency entry in [1], in [2], in test [3], in [4], in test [5] and in test [6] was “inactive” throughout. The Potency result in test [7], in test [8], in test [9], in test [10], in [11] and in [12] was “inactive” throughout. Further, the Potency result in [13], in test [14], in test [15], in test [16], in test [17] and in [18] was “inactive” throughout. Moreover, the Potency entry in [19] and in test [20] was “inactive” throughout.
With `CC[C@@H](C)C(N)C(=O)O` (stereo not given in full), the Potency entry in [1], in test [2], in test [3], in test [4], in test [5] and in test [6] was “inactive” throughout. Besides, the Potency result in [7], in [8], in [9], in test [10], in [11] and in test [12] was “inactive” each time. The Potency entry in [13], in test [14], in test [15], in test [16], in test [17] and in test [18] was “inactive” each time. Also, the Potency result in [19] and in [20] was “inactive” in each case.
In the case of `Cc1cnc(C(=O)O)cn1`, the Potency result in test [1], in test [2], in test [3], in test [4], in test [5] and in [6] was “inactive” each time. Also, the Potency result in test [7], in test [8], in [9], in test [10], in [11] and in test [12] was “inactive” throughout. Moreover, the Potency result in test [13], in test [14], in test [15], in test [16], in test [17] and in test [18] was “inactive” each time. Moreover, the Potency result in [19] and in test [20] was “inactive” throughout.
For the compound `OCC1O[C@@H](O[C@@H]2C(CO)OC(O)C(O)C2O)C(O)C(O)C1O` (stereo not given in full), the Potency entry in [1], in test [2], in test [3], in [4], in test [5] and in [6] was “inactive” in each case. The Potency result in test [7], in [8], in test [9], in [10], in test [11] and in [12] was “inactive” each time. Moreover, the Potency result in test [13], in test [14], in [15], in test [16], in [17] and in test [18] was “inactive” each time. Moreover, the Potency entry in test [19] and in test [20] was “inactive” each time.
On to `CO/N=C(/C(=O)N[C@@H]1C(=O)N2C(C(=O)O)=C(C[n+]3ccc(N)n3CCO)CS[C@H]12)c1csc(N)n1`, for which the Potency entry in test [1], in test [2], in test [3], in [4], in [5] and in test [6] was “inactive” in each case. Moreover, the Potency result in test [7], in [8], in [9], in [10], in [11] and in [12] was “inactive” throughout. In addition, the Potency result in [13], in [14], in test [15], in test [16], in [17] and in [18] was “inactive” throughout. The Potency entry in test [19] and in test [20] was “inactive” throughout.
Turning to `CO[C@H]1OC2O[C@@]3(C)CC[C@H]4[C@H](C)CC[C@@H]([C@H]1C)[C@@]24OO3` (stereo not given in full), the Potency is 31.6 nM (active) in [1]; 25.1 nM (active) in test [2]; 35.5 nM (active) in test [3]; 75.7 nM (active) in test [4]; 30.1 nM (active) in test [5]; 31.6 nM (active) in [6]. Also, the Potency in test [7] was 63.1 nM (active); in test [8], 31.6 nM (active); in [9] it was 12.6 nM (active); in test [10], 14.1 nM (active); in test [11] it was 33.8 nM (active); in test [12], 3.2 nM (active). Also, the Potency is 26.9 nM (active) in test [13]; 95.3 nM (active) in test [14]; 7.1 nM (active) in [15]; 22.4 nM (active) in test [16]; 4.5 nM (active) in test [17]; 12.6 nM (active) in test [18]. Besides, the Potency is 14.1 nM (active) in test [19] and 22.4 nM (active) in test [20].
`Cc1ccc(S(=O)(=O)NC(=O)NC(C)Cc2ccccc2)cc1` (stereo not given): the Potency result in test [1], in [2], in test [3], in [4], in test [5] and in [6] was “inactive” each time. In addition, the Potency result in [7], in [8], in [9], in [10], in [11] and in test [12] was “inactive” in each case. Besides, the Potency entry in test [13], in test [14], in test [15], in test [16], in test [17] and in [18] was “inactive” each time. Further, the Potency entry in [19] and in [20] was “inactive” each time.
In the case of `C=C1[C@@H]2CC[C@H](C2)C1(C)C`, the Potency entry in test [1], in test [2], in test [3], in test [4], in test [5] and in test [6] was “inactive” in each case. Further, the Potency entry in test [7], in [8], in test [9], in test [10], in [11] and in test [12] was “inactive” in each case. The Potency entry in [13], in test [14], in [15], in test [16], in test [17] and in test [18] was “inactive” throughout. Further, the Potency entry in [19] and in [20] was “inactive” each time.
Take `C[C@@H]1C(SC2Cn3cnc[n+]3C2)=C(C(=O)[O-])N2C(=O)[C@H]([C@@H](C)O)[C@@H]12` (stereo not given in full): the Potency result in test [1], in [2], in test [3], in test [4], in test [5] and in [6] was “inactive” each time. Besides, the Potency result in test [7], in test [8], in [9], in test [10], in test [11] and in [12] was “inactive” each time. For the same compound, the Potency entry in test [13], in [14], in test [15], in [16], in test [17] and in test [18] was “inactive” throughout. The Potency entry in test [19] and in test [20] was “inactive” each time.
With `CNC(=O)C(N)CSC(C)C1=C(C)c2cc3[n-]c(cc4nc(cc5[n-]c(cc1n2)c(C)c5CCC(=O)O)C(CCC(=O)O)=C4C)c(C)c3C(C)SCC(N)C(=O)NC.[Fe+2]` (stereo not given), the Potency result in test [1], in test [2], in test [3], in test [4], in test [5] and in test [6] was “inactive” each time. Besides, the Potency entry in test [7], in [8], in test [9], in [10], in test [11] and in test [12] was “inactive” each time. Besides, the Potency entry in test [13], in test [14], in [15], in [16], in [17] and in [18] was “inactive” in each case. The Potency entry in [19] and in test [20] was “inactive” each time.
Regarding `CC12C=CC(=O)C=C1[C@@H](F)CC1C2C(O)CC2(C)C1CC[C@]2(O)C(=O)CO` (stereo not given in full), the Potency entry in test [1], in test [2], in test [3], in [4], in test [5] and in [6] was “inactive” in each case. For the same compound, the Potency result in [7], in [8], in test [9], in test [10], in test [11] and in test [12] was “inactive” each time. Also, the Potency result in [13], in test [14], in test [15], in test [16], in test [17] and in [18] was “inactive” throughout. The Potency entry in [19] and in [20] was “inactive” throughout.
With `O=c1[nH]c(=O)n(C2C[C@H](O)[C@@H](CO)O2)cc1C(F)(F)F` (stereo not given in full), the Potency result in [1], in test [2], in [3], in [4], in [5] and in test [6] was “inactive” throughout. The Potency entry in [7], in test [8], in [9], in test [10], in [11] and in [12] was “inactive” throughout. For the same compound, the Potency entry in test [13], in test [14], in test [15], in test [16], in [17] and in test [18] was “inactive” throughout. Moreover, the Potency result in test [19] and in [20] was “inactive” throughout.
